Structures are written as SMILES. Active and inactive are the calls of the source.

Here are results for five compounds from PubChem BioAssay.

Experiment [1] is described as follows: small molecules captured by biotinylated probe aFSTL3 – biochemical, small-molecule microarray, fluorescence 635/667, stem cell growth factor project, primary screen (AID 1064).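 Also: measures binding of the biotinylated anti-FSTL3 antibody to printed compounds.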 Conditions: higher = more signal.
A short description of experiment [2]: binders from COS7 lysate, DM2A8 probe, primary screen, torsin A project, cell lysate, small-molecule microarray, fluorescence 635/667 (AID 1065). Conditions: higher = more signal, COS7 lysate expressing mutant human TOR1A.
Experiment [3] can be described thus: small molecules captured by biotinylated probe aFGF2 – biochemical, small-molecule microarray, fluorescence 635/667, stem cell growth factor project, primary screen (AID 1067).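 Also: measures binding of biotinylated aFGF2 protein to printed compounds on slides; z-score merges feature fluorescence and signal-to-noise across triplicate slides.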 Conditions: higher = more signal.
Experiment [4] in a line: small molecules captured by biotinylated probe aFGF10 – biochemical, small-molecule microarray, fluorescence 635/667, stem cell growth factor project, primary screen (AID 1071).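 Also: score merges 667 nm spot intensity and signal to noise from triplicate slides.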 The conditions noted are these: higher = more signal.
Experiment [5] has as its target Neurogenic locus notch homolog protein 2 (Homo sapiens) (UniProt Q04721). Briefly: small molecules binding Notch2 protein – biochemical, small-molecule microarray, 635 nm fluorescence, stem cell growth factors, primary screen (AID 1073). Conditions: higher = more signal.
The target of experiment [6] is Pro-neuregulin-1, membrane-bound isoform (Homo sapiens) (UniProt Q02297). The experiment is described as follows: small molecules binding neuregulin-1 protein – biochemical, small-molecule microarray, fluorescence 635/667, psychiatric disease protein project, primary screen (AID 1075).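 Also: score combines 667 nm spot fluorescence with signal to noise.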 Conditions: NRG1 binding, 635 nm fluorescence, higher = more signal.
Chain of Pro-neuregulin-1, membrane-bound isoform (Homo sapiens) (Q02297 whole entry, looked up, the tested form may be a part, canonical isoform): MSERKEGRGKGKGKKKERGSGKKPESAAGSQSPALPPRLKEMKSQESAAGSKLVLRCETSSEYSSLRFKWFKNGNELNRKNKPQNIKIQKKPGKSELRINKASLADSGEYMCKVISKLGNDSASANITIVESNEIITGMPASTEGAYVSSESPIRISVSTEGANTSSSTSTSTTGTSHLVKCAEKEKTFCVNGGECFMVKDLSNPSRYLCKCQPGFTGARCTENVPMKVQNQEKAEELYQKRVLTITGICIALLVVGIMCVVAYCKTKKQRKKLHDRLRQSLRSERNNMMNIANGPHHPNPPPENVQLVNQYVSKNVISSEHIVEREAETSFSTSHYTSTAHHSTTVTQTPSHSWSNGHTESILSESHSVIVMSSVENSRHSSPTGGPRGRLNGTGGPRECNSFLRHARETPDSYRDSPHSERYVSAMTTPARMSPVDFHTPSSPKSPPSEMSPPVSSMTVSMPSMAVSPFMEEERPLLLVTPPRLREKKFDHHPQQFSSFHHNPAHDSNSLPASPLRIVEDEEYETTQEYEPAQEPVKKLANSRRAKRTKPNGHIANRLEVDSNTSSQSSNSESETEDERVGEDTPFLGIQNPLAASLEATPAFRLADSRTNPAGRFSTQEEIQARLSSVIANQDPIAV
Experiment [7] concerns Neuregulin-1 EGF-like domain. Briefly: small molecules binding NRG1 EGF domain – biochemical, small-molecule microarray, 635 nm fluorescence, primary screen (AID 1081).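 Also: binding of the protein to compounds printed on small-molecule microarray slides.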 The conditions noted are these: higher = more signal.
Experiment [8] in a line: FRG1 expression reporter modulators in myotubes – cell-based, C2C12 myotubes, firefly/Renilla luciferase, luminescence, FRG1 inhibition for FSHD, primary screen (AID 1084). The conditions noted are these: FRG1 promoter luciferase, higher = more signal, called active from +8 up or from −8 down.
The nature of experiment [9]: small molecules captured by biotinylated probe aFST – biochemical, small-molecule microarray, fluorescence 635/667, stem cell growth factor project, primary screen (AID 1086).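 Also: score merges 667 nm fluorescence with signal-to-noise of each printed compound spot.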 Conditions: higher = more signal.
A short description of experiment [10]: binders of probe aHhip on microarray, primary screen, stem cell growth factor project, biochemical, small-molecule microarray, fluorescence 635/667 (AID 1087).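 Also: score merges spot fluorescence at 667nm with spot signal to noise ratio.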 The conditions noted are these: higher = more signal.
The test system of experiment [11] is PRMT1 (protein arginine N-methyltransferase 1). Briefly: small molecules binding arginine methyltransferase PRMT1 – biochemical, small-molecule microarray, 635 nm fluorescence, primary screen (AID 1088).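 Also: binding of Prmt1 protein to compounds spotted on small-molecule microarray slides.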 The conditions noted are these: higher = more signal.
The nature of experiment [12]: growth effects on S. cerevisiae YJM789 – YJM789 clinical isolate, OD600, 24 h, basal, primary screen (AID 1089).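 Also: growth of clinical yeast isolate S. cerevisiae YJM 789 seeded 1000 cells per well; test concentration not given here.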 Conditions: higher = more signal, called active from +8 up or from −8 down.
Experiment [13] in a line: S. pombe growth modifiers, basal conditions – strain 972, OD600, 24 h, no modulator, primary screen (AID 1090).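 Also: basal condition with compound alone and no growth modifier present; test concentration not given here.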 The conditions noted are these: S. pombe 972 growth, higher = more signal, called active from +8 up or from −8 down.
Experiment [14] in a line: budding yeast growth modifiers under rapamycin – strain BY4716, OD600, 96 h, primary screen (AID 1091). Also: test concentration not given here. Conditions: S. cerevisiae BY4716 + rapamycin, higher = more signal, called active from +8 up or from −8 down.
Experiment [15] has as its target Torsin-1A-interacting protein 2 (Homo sapiens) (UniProt Q8NFQ8). The experiment is described as follows: small molecules binding lysate-expressed LULL1 – cell lysate, human LULL1 lysate, 635/667 nm fluorescence, primary screen (AID 1092).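 Also: probe is lysate of COS7 cells overexpressing human LULL1; score merges per-feature 667 nm fluorescence with signal-to-noise.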 Conditions: small-molecule microarray, hLULL1 lysate binding, 635 nm fluorescence; higher = more signal.
Experiment [16] can be described thus: optical density change of DRC41 E. coli – strain DRC41, OD650, 24 h, E. coli filamentation project, primary screen (AID 1093).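 Also: MC1000 strain lacking acrAB efflux and sulA so SOS filamentation is blocked; test concentration not given here.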 The conditions noted are these: E. coli DRC41 growth, higher = more signal, called active from +8 up or from −8 down.
Experiment [17] can be described thus: probe aLefty2 binding to arrayed compounds – biochemical, biotinylated probe, 635/667 nm fluorescence, primary screen (AID 1094).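 Also: score merges spot fluorescence near 667 nm with spot signal-to-noise ratio.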 Conditions: small-molecule microarray, higher = more signal.
The test system of experiment [18] is Noggin (protein binding on small-molecule microarray). The experiment is described as follows: small molecules binding Noggin protein – biochemical, 635/667 nm fluorescence, primary screen (AID 1095).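 Also: score merges 667 nm feature fluorescence with signal to noise over triplicate slides.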 Conditions: 635 nm fluorescence, higher = more signal.
Experiment [19] concerns the target Neurogenic locus notch homolog protein 3 (Homo sapiens) (UniProt Q9UM47). Briefly: small molecules binding NOTCH3 protein – biochemical, 635/667 nm fluorescence, primary screen (AID 1096). Conditions: small-molecule microarray, 635 nm fluorescence, higher = more signal.
The nature of experiment [20]: probe aEGFR binding to arrayed compounds – biochemical, biotinylated probe, 635/667 nm fluorescence, primary screen (AID 1097).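 Also: probe is a biotinylated anti-EGFR antibody binding compounds printed on slides; score combines fluorescence near 667 nm and signal to noise of each spot.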 Conditions: small-molecule microarray, higher = more signal.

Chain of Neurogenic locus notch homolog protein 3 (Homo sapiens) (Q9UM47 whole entry, looked up): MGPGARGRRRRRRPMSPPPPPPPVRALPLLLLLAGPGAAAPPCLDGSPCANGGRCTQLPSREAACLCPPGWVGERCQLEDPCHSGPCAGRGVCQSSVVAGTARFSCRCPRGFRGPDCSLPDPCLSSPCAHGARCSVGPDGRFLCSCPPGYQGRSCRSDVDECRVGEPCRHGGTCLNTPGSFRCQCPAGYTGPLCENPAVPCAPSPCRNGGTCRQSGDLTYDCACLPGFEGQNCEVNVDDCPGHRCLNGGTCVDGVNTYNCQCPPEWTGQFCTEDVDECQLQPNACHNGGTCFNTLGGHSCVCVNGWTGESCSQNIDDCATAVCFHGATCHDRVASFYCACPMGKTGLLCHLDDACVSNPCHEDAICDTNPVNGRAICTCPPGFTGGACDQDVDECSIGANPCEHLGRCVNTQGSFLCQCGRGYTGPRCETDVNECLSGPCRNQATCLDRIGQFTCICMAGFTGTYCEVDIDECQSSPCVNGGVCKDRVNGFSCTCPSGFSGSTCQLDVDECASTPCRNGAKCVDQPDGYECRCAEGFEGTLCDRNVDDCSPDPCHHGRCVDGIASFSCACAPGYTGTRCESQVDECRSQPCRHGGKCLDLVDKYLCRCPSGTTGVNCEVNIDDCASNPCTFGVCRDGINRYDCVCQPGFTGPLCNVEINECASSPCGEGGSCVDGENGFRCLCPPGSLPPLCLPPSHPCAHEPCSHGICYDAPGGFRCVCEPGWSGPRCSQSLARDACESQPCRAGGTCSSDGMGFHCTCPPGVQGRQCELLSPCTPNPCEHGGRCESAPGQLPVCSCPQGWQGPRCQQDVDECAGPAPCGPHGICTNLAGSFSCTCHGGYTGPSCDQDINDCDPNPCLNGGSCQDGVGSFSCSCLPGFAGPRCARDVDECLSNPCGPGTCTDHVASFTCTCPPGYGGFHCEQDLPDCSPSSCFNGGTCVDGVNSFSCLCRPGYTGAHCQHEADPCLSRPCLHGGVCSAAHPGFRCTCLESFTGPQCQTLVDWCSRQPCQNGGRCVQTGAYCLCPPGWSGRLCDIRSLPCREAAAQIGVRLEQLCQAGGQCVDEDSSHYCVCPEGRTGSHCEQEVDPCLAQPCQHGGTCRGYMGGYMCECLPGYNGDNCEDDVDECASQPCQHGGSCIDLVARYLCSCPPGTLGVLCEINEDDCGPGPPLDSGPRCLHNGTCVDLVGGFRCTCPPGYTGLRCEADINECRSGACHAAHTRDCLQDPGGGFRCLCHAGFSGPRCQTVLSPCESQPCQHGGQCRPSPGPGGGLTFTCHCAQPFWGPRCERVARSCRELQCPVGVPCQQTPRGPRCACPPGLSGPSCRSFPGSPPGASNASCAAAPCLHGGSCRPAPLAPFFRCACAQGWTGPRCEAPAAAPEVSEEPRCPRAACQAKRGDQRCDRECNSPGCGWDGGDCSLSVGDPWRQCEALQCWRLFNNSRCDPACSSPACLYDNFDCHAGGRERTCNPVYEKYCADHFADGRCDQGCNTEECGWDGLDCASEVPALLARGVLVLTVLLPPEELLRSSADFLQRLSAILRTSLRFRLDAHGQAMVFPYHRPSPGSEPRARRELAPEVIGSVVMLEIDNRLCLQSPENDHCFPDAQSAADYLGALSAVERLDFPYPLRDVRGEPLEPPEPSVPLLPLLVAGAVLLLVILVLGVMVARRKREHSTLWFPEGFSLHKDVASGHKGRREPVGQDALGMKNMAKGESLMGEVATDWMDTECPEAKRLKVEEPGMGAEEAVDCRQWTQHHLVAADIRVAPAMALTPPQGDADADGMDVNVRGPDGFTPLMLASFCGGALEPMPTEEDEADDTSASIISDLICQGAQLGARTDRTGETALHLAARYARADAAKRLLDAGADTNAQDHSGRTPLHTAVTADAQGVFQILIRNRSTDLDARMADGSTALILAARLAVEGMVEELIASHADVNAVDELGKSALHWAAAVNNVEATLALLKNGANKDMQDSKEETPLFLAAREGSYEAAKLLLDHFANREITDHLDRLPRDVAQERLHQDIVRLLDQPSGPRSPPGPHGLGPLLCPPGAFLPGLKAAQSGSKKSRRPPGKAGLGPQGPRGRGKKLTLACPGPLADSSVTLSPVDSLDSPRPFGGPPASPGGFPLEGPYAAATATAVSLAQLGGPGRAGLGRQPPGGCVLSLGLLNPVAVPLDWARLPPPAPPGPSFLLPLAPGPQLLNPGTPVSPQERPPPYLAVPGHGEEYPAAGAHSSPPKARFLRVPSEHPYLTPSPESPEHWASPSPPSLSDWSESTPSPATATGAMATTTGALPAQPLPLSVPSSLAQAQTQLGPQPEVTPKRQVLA
Chain of Torsin-1A-interacting protein 2 (Homo sapiens) (Q8NFQ8 whole entry, looked up): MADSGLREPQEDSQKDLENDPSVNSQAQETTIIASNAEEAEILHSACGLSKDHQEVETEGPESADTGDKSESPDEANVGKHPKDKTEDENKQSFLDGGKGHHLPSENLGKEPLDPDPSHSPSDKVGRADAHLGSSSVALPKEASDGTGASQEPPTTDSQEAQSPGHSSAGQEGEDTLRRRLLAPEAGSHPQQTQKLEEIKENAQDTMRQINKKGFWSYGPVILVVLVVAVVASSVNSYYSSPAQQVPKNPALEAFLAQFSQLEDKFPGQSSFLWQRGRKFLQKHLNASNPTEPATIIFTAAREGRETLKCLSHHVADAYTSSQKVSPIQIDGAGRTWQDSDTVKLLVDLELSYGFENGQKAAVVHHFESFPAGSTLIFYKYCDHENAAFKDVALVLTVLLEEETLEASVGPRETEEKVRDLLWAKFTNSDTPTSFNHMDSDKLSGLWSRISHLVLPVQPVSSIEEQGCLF

With `N#Cc1ccc(NN2C(C(O)C(c3ccccc3)c3ccccc3)C=CC3C(=O)N(c4ccccc4)C(=O)C32)cc1` (stereo not given), the composite z-score in [1] was 0.223; in experiment [2] it was 0.135; in [3] it was -0.0462; in experiment [4] it was 0.952; in experiment [5] it was 1.65; in experiment [6], 1.77. Further, the composite z-score in [7] came out at 1.15; in experiment [9], 1.93; in experiment [10], 0.0585; in experiment [11], 1.07; in experiment [15], 3.58; in experiment [17], 0.167. In addition, the composite z-score in experiment [18] is 0.297; in [19] it was 1.01; in [20], 0.0981. Also, the z-score in experiment [8] is -0.621 (inactive); in [12], 0.43 (inactive); in experiment [13] it was 1.25 (inactive); in experiment [14], 5.53 (inactive); in [16], -0.0873 (inactive).

Consider `C=CC1(C(=O)OC)CC=C(C(=O)OC)CC1` (stereo not given), for which the composite z-score in [1] is -0.219; in experiment [2], 0.191; in experiment [3], -0.0226; in [4], 1.17; in experiment [5] it was 1.12; in experiment [6] it was 1.73. The composite z-score is 1.12 in [7]; 0.0908 in [9]; 0.0623 in experiment [10]; 0.911 in experiment [11]; 0.531 in [15]; -0.0449 in experiment [17]. Besides, the composite z-score in experiment [18] turned out to be 0.533; in [19], 0.57; in [20], 0.0413. In addition, the z-score in experiment [8] was -0.941 (inactive); in experiment [12], -1.64 (inactive); in [13], 0.358 (inactive); in [14], -0.624 (inactive); in experiment [16], -0.487 (inactive).

For the compound `COCCOC(=O)N1C(=O)[C@@]2(c3ccccc31)[C@H](C(=O)N1CCc3cc(OC)c(OC)cc3C1)[C@H]1C(=O)O[C@H](c3ccccc3)[C@H](c3ccccc3)N1[C@@H]2c1ccc(OCCO)cc1`, the composite z-score in [1] is 0.249; in experiment [2], 0.977; in [3], -0.279; in [4], 0.509; in [5], 0.832; in [6], 0.0602. The composite z-score in experiment [7] was 1.21; in experiment [9] it was 0.412; in [10] it was -0.0085; in experiment [11], 1.51; in experiment [15], 2.27; in experiment [17], 0.103. Further, the results for the composite z-score in experiment [18], in experiment [19] and in experiment [20] were 0.94, 0.995 and -0.0309, respectively. Besides, the z-score is -1.98 (inactive) in experiment [8]; 2.26 (inactive) in [12]; 0.476 (inactive) in experiment [13]; 4.47 (inactive) in experiment [14]; 1.68 (inactive) in [16].

For `C=CCC(OC(C)=O)[C@@H]1[C@@H](N(Cc2ccc(-c3ccccc3)cc2)C(=O)c2cccc3ccccc23)c2cc(OCCCO)ccc2N1C(=O)c1ccc(-c2ccccc2)cc1` (stereo not given in full), the composite z-score was 0.103 in experiment [1]; 0.177 in experiment [2]; 0.0521 in experiment [3]; 0.19 in [4]; 0.0198 in [5]; -0.0375 in [6]. In addition, the composite z-score was -0.159 in experiment [7]; 0.461 in [9]; -0.0006 in experiment [10]; 0.245 in experiment [11]; 0.796 in [15]; 0.0159 in experiment [17]. Further, the composite z-score is 0.0623 in experiment [18], -0.0827 in [19] and 0.0009 in [20]. In addition, the z-score was -1.45 (inactive) in experiment [8]; 0.21 (inactive) in experiment [12]; -0.234 (inactive) in [13]; -0.438 (inactive) in [14]; 1.17 (inactive) in [16].

For the compound `O=C(NCCN1CCOCC1)[C@@H]1c2ccccc2C(=O)N(C2CCCCC2)[C@H]1c1ccc(CO)cc1`, the composite z-score in experiment [1] is 0.64; in experiment [2], -0.324; in experiment [3], -0.0616; in experiment [4], -0.413; in experiment [5], -0.194; in [6], 0.96. In addition, the composite z-score in experiment [7] is 0.872; in experiment [9] it was 0.106; in experiment [10], -0.271; in experiment [11], 0.403; in [15], 2.35; in experiment [17], -0.0042. The composite z-score was -0.562 in [18], -0.565 in experiment [19] and -0.2 in [20]. Further, the z-score was -0.658 (inactive) in [8]; -0.166 (inactive) in experiment [12]; -0.556 (inactive) in experiment [13]; 0.0989 (inactive) in [14]; -0.0985 (inactive) in [16].
